Measured values: PubChem BioAssay AID1486 (The Scripps Research Institute Molecular Screening Center, 2009)
Hit rate of the full screen: of about 220,000 compounds, about 2,400 (1.1%) were called active.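 Rule for the calls: active = inhibition above a per-campaign cutoff, the mean inhibition of all tested compounds plus 3 SD (cut at about 27% in these data); inactive = the rest.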 Many of the other results were omitted from the sample, so actives are more common in it than they were.

Assay: parental Ba/F3 cell viability inhibition, counter-screen for JAK2V617F inhibitor project, murine pro-B, CellTiter-Glo luminescence (AID 1486);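 note: 0% = DMSO wells and 100% = JAK Inhibitor I control wells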
Details: CellTiter-Glo ATP luminescence, at 5.6 µM, hits give high values
In the case of `CC1=C/C(=N\S(=O)(=O)c2ccccc2)C(C(C)C)=CC1=O`, the inhibition is reported as 5.54% (inactive). With `Cc1cc2c(cc1C)[n+](C)cn2CC(O)COCC1CC=CCC1` (stereo not drawn) the inhibition was 77.5% (active). In the case of `COc1cc2c(cc1OC)CN(C(=O)c1ccc(S(=O)(=O)N3CCCCCC3)cc1)CC2`, the inhibition is reported as 10% (inactive). In the case of `COc1ccc(OC)c(Nc2nc(-c3ccc(O)c(O)c3)cs2)c1`, the inhibition is reported as 7.93% (inactive). For `O=C1/C(=C\c2ccsc2)NC(=S)N1c1ccccc1`, the inhibition was 1.31% (inactive). In the case of `CCOc1cccc(-n2nnnc2-c2ccc(OC)cc2)c1`, the inhibition is reported as 56.8% (active). For `Cn1c(-c2ccc(F)cc2)cnc1SCC(=O)NNC(=O)Cc1ccccc1`, the inhibition was 1.6% (inactive). For `CCOC(=O)N1CCN(C(=O)C2CCN(Cc3ccc(OC)cc3OC)CC2)CC1`, the inhibition was 3.57% (inactive). With `Cc1c(Cl)c([N+](=O)[O-])nn1CC(=O)NCC1CCCO1` (stereo not drawn) the inhibition was -0.44% (inactive). With `COc1cc(OC)cc(C(=O)NCC(=O)OCc2csc(-c3ccccc3)n2)c1` the inhibition was 10.9% (inactive). For `COC(=O)c1ccc(/C=N/N2C(C)CCCC2C)cc1` (stereo not drawn), the inhibition was -0.91% (inactive). With `CCN(CC)c1ccc(/C=N/Nc2nc(C)cc(C)n2)c(O)c1` the inhibition was 3.74% (inactive). With `Cn1c(-c2ccccc2)c[n+]2c1CCCCC2` the inhibition was 3.67% (inactive). In the case of `CC(=O)NCc1ccc(S(=O)(=O)NC2CCN(Cc3ccccc3)CC2)cc1`, the inhibition is reported as -3.37% (inactive). For `CCCCCCn1c(CN2CCCCC2)nc2c1c(=O)n(C)c(=O)n2C`, the inhibition was 2.14% (inactive). With `Cc1nn(-c2ccc([N+](=O)[O-])cc2)c(N)c1-c1ccccc1` the inhibition was -2.11% (inactive). For `Cc1nc2ccccc2nc(=O)c1NNc1ccc([N+](=O)[O-])cc1`, the inhibition was 4.24% (inactive). In the case of `C=CCNC(=S)NNC(=O)c1cc(Cl)ccc1OC`, the inhibition is reported as 2.83% (inactive). With `Cc1cc(C(=O)CSc2nc(N)cc(=O)[nH]2)c(C)n1-c1cccc(F)c1` the inhibition was 4.66% (inactive). For `Cc1cccc(NC(=O)c2sc(-c3ccccc3)nc2-c2ccc([N+](=O)[O-])cc2)c1`, the inhibition was 2.68% (inactive). In the case of `C=CCNC(=S)N1CCc2[nH]c3ccccc3c2C1`, the inhibition is reported as 0.22% (inactive). With `COc1cccc(C(=O)Nc2ccc(NC(=O)c3ccco3)cn2)c1` the inhibition was -2.07% (inactive). With `CC1(C)CC(=O)C=C(N2CCCC2)C1` the inhibition was -2.25% (inactive). With `CC(=O)Nc1ccc(/C=N/Nc2ccc(C(=O)c3c(C)cc4ccccn34)cc2[N+](=O)[O-])cc1` the inhibition was -11.2% (inactive). In the case of `COc1ccc(NS(=O)(=O)c2ccc(NC(=O)c3ccc(N(C)S(C)(=O)=O)cc3)cc2)cc1`, the inhibition is reported as 5.44% (inactive). With `CN(Cc1cccnc1)C(=O)c1cc(COc2ccc3ncccc3c2)on1` the inhibition was 84.6% (active). In the case of `C[n+]1ccc(/C=C/c2c[nH]c3ccccc23)cc1`, the inhibition is reported as 75.7% (active). With `COC(=O)c1ccc(CN2CCN(CCCc3ccccc3)C(CCO)C2)cc1` (stereo not drawn) the inhibition was 4.68% (inactive). With `COCCCNC(=O)/C=C/c1ccc(OCc2c(F)cccc2Cl)cc1` the inhibition was 2.28% (inactive). With `Cc1ccc(NC(=O)CN(C)CC(=O)Nc2cccc(F)c2)cc1[N+](=O)[O-]` the inhibition was 27.9% (active). In the case of `CCOC(=O)c1cc(-c2ccc(F)cc2)n(CC(=O)NCc2ccccn2)c1C`, the inhibition is reported as 5.17% (inactive). In the case of `c1ccc(Cc2cc[n+](Cc3ccccc3)cc2)cc1`, the inhibition is reported as 71.7% (active). For `CCOC(=O)CSC1=C(C#N)C(c2sccc2C)CC(=O)N1` (stereo not drawn), the inhibition was 81.7% (active). For `CC1=C(C)CC(C(=O)NNC(=O)c2csc3c2CCC(C(C)(C)C)C3)C(C(=O)O)C1` (stereo not drawn), the inhibition was 4.65% (inactive). In the case of `CC1=CC(C)(C)NC(=S)N1NC(=O)c1ccccc1Cl`, the inhibition is reported as -3.65% (inactive). In the case of `CCOc1ccc(N2C(=O)CC(N(O)c3ccccc3)C2=O)cc1` (stereo not drawn), the inhibition is reported as -1.11% (inactive). For `COc1ccc(C(=O)C[n+]2ccc(C)cc2)cc1`, the inhibition was 2.06% (inactive). In the case of `Cc1cc(O)ccc1NC1=CC(=O)CC(C)(C)C1`, the inhibition is reported as 6.24% (inactive). With `Oc1c(C(c2ccccn2)N2CCOCC2)ccc2cccnc12` (stereo not drawn) the inhibition was 2.22% (inactive). For `Cc1cccc(NC(=O)COc2ccccc2C)n1`, the inhibition was 83.3% (active). With `COc1cccc(Cn2cnc3c([N+](=O)[O-])c(C)c(C)cc32)c1` the inhibition was 9.27% (inactive). In the case of `O=C(CSc1nnc(-c2c[nH]c3ccccc23)n1-c1ccc(F)cc1)NCc1ccco1`, the inhibition is reported as 93.5% (active). With `COc1ccc(Nc2cc(=O)n(-c3ccccc3)c3c2c(=O)n(C)c(=O)n3C)cc1` the inhibition was 4.99% (inactive). For `Cc1cc(C)cc(OCC(=O)NNC(=O)CCN2C(=O)c3ccccc3C2=O)c1`, the inhibition was 5.47% (inactive). For `COCCOC(=O)C1=C(C)NC(=O)CC1c1cc2c(cc1Br)OCO2` (stereo not drawn), the inhibition was 3.68% (inactive). For `Cc1ccc(C)c(NC(=O)c2ccc(OC(=O)c3ccco3)cc2)c1`, the inhibition was 5.55% (inactive). For `Cc1csc(NC(=O)NC2(C(F)(F)F)Oc3ccccc3O2)n1`, the inhibition was 13.6% (inactive). In the case of `Cc1cc(C)cc(OCC(=O)Nc2ccc(S(=O)(=O)Nc3ccccn3)cc2)c1`, the inhibition is reported as -1.55% (inactive).
